Screening results deposited in PubChem BioAssay by National Center for Advancing Translational Sciences (NCATS).
DT40 TDP1 no CPT = qHTS for Inhibitors of human tyrosyl-DNA phosphodiesterase 1 (TDP1): qHTS in cells in absence of CPT. DT40 Tdp1-/- hTDP1 cells, no CPT, ATP luminescence, 48 h. Potency, µM (top dose mostly 46.2 µM), for the others: at the top dose activity change, negative = growth inhibition, most hits filed as inhibitors. 15% of 420,000 active. AID 686978, 2013; further: nearly all actives have a fitted effect of over 55% in size
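Chicken DT40 Tdp1-/- cells stably complemented with human TDP1 were seeded at 400 cells/well with DMSO in place of 20 nM camptothecin. After compound pinning, cells grew at least 48 hr at 37 °C; viability read by CellTiter-Glo luminescence.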
TDP1 cell CPT = DT40-hTDP1 cell growth loss with CPT; Potency, µM (series often up to 46.2 µM), without a hit: top-dose activity change, negative = growth inhibition, actives largely listed as inhibitors; 12% of 420,000 active; AID 686979; chicken DT40 Tdp1-/-;hTDP1 cells + 20 nM CPT, ATP luminescence, 48 h; further: nearly all actives have a fitted effect of over 55% in size
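Chicken DT40 Tdp1-/- cells stably complemented with human TDP1 were seeded at 400 cells/well in medium containing 20 nM camptothecin, exposed to pin-transferred compounds, and grown at 37 °C for at least 48 hr. Viability was read as ATP luminescence.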
VP16 counter = inhibits Gal4-VP16 luciferase reporter, ROR gamma counter-screen; Potency, µM (top dose mostly 53.6 µM), for the others: at the highest dose activity, negative = inhibition, most hits filed as inhibitors; Drosophila S2 Gal4-VP16 UAS-luciferase, luminescence, 20 h; 3.5% of 310,000 active;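 further: Gal4-VP16 expression switched on by copper sulfate through the metallothionein promoter; nearly all actives have a fitted effect of over 50% in size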
TDP1 block = blocks human tyrosyl-DNA phosphodiesterase 1. recombinant TDP1, AlphaScreen DNA substrate cleavage. Potency, µM (top dose mostly 130 µM), inactives show at the highest dose activity change, negative = inhibition, actives largely listed as inhibitors. Q9NUW8. 0.28% of 350,000 active; further: nearly all actives have a fitted effect of over 40% in size
Target sequence (Q9NUW8 whole entry, looked up): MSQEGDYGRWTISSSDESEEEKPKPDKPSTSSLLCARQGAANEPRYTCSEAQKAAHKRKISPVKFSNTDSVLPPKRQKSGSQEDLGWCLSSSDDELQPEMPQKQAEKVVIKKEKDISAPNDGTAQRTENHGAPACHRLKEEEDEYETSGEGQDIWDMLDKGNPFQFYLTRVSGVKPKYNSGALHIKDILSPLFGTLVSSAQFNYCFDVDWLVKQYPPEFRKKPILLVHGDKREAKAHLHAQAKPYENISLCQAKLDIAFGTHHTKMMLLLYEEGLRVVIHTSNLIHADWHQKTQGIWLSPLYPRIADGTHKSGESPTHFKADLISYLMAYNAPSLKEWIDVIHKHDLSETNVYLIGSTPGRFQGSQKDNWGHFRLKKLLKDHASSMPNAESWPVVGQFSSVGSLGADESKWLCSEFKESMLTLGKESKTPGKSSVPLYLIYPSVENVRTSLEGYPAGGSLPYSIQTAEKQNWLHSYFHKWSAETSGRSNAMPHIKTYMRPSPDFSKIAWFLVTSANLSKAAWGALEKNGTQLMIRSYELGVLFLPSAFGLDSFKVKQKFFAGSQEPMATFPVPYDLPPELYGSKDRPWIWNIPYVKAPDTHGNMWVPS
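Signal: AlphaScreen proximity between streptavidin donor and anti-FITC acceptor beads on intact substrate. Reaction: Tdp1 1 nM, substrate 15 nM final, 5 min RT after 15 min compound preincubation.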
RORgamma inh = inhibitors of mouse ROR gamma transcriptional activity. Potency, µM (doses to about 53.6 µM), inactives show at the highest dose activity change, negative = inhibition, usual class: inhibitors. 5.4% of 310,000 active. Drosophila S2 Gal4-RORgamma UAS-luciferase reporter, 20 h. P51450; further: nearly all actives have a fitted effect of over 60% in size
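Using a luciferase readout, inhibitors were identified by reduced reporter activity in Drosophila cells coexpressing a copper-inducible Gal4–ROR gamma fusion and UAS-driven Photinus luciferase, incubated 20 hr after 700 uM copper sulfate.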
The depositor's hits bear a star; ? = inconclusive; nt = no result given; [ ] = dose if it differs, or a comment. Shown are actives, neighbours in structure and some others; about 19% of the full set was active somewhere. The call rests on the fitted dose curve; in most records, active means well fitted curve in the direction sought with a large enough effect; inconclusive means small, poorly fitted or top-dose-only effect, or another doubt; inactive means no such curve, though single readings can be large; an effect the other way counts as inactive or inconclusive. On the % scale 0 is the no-effect control and ±100 the full control effect; potency means the concentration at half of the fitted maximal effect.

SMILES	DT40 TDP1 no CPT	TDP1 cell CPT	VP16 counter	TDP1 block	RORgamma inh
Cn1c(NCc2ccccc2)nc2cc(-c3cccc(C(F)(F)F)c3)sc2c1=O	18µM*	?	nt	nt	nt
CC(C)C[C@@H](CO)N1CCN(Cc2ccc(Br)cc2)CCC1=O	?	?	1%	nt	23%
CCc1nc(N2CCCCC2C(=O)O)c2oc3ccccc3c2n1 (configuration not stated)	-2%	13%	3%	0%	22%
O=C(CN1CCC(C(=O)c2ccc(F)cc2)CC1)Nc1ccccc1Cl	12µM*	-26%	4%	3%	-8%
COc1cc(OC)nc(/N=C/NO)n1	-4%	2%	0%	-3%	7%
O=C(NCc1cccc(Br)c1)c1cccn1-c1nnc(N2CCCCC2)s1	15µM*	?	nt	3%	nt
Cc1ccccc1OCC(=O)NCC(c1ccc(Cl)cc1)N1CCOCC1 (configuration not stated)	16µM*	21µM*	nt	-8%	nt
CC(=O)Oc1ccc(OC(C)=O)c(SCCCCCN2CCOCC2)c1	3.7µM*	?	?	2%	?
COCCCNc1oc(-c2ccc(COc3ccc(Cl)cc3)o2)nc1C#N	?	16µM*	nt	8%	nt
COc1ccccc1C(=O)N1CC(=O)Nc2ccc(F)cc2C1c1ccccc1 (configuration not stated)	?	14%	8%	nt	20%
COc1ccc(C(=O)NCCC2=CCCCC2)cc1S(=O)(=O)N1CCOCC1	-2%	0%	nt	nt	nt
Cc1onc(-c2c(Cl)cccc2Cl)c1C(=O)ONC(=O)c1ccccc1	-10%	1%	12%	3%	-2%
CCOc1ccccc1NC(=O)c1c(NC(=O)COc2ccccc2)sc2c1CCCCC2	2.1µM*	2.1µM*	nt	-5%[12.3 µM]	nt
S=c1[nH]nc(COc2ccccc2)n1/N=C/C=C/c1ccccc1	-2%	-11%	4.5µM*	6%	?
COC(=O)c1ccc(C23CC4(C2)[C@H](CN(C)[C@@H]4c2ccccc2)C3c2ccc(Cl)nc2)cc1 (some centres not stated)	15µM*	?	-4%	13%	1%
COc1ccc(CCNC(=O)C2CCN(C(=O)c3ccc(C(C)(C)C)cc3)CC2)cc1	?	?	?	3%	?
C=CCn1c(SCC(=O)Nc2ccc3c(c2)CCC3)nc2ccccc2c1=O	4%	8%	-16%	3%	25%
CCN(CC)S(=O)(=O)c1cccc(C(=O)Nc2cc3oc4ccccc4c3cc2OC)c1	18µM*	16µM*	-3%	6%	-29%
O=Cc1ccnc(-c2ccc(OC(=O)c3ccco3)cc2)n1	5.8µM*	5.2µM*	-4%	8%	-34%
CCOC(=O)N1CCN(C(=O)c2cccc(OC)c2O)CC1	-7%	-5%	3%	2%	3%
Cc1cc(Br)ccc1NC(=O)C1CSC2(C)CCC(=O)N12 (configuration not stated)	-5%	-22%	nt	4%	nt
COc1ccc(NS(=O)(=O)c2cccc(C(=O)N/N=C/c3ccccc3OC)c2)cc1	?	-27%	nt	0%	nt
Cc1ccccc1CS(=O)(=O)c1nnc([C@H](Cc2ccccc2)NC(=O)OC(C)(C)C)o1	2.1µM*	0.65µM*	3.2µM*	4%	-16%
O=C(CSc1cccc2cccnc12)Nc1ccc(S(=O)(=O)N2CCOCC2)cc1	?	?	?	nt	5.6µM*
COc1cc(C2C(C#N)=C(N)OC3=C2C(=O)CC(C)(C)C3)c([N+](=O)[O-])cc1OC (configuration not stated)	-12%	1%	0%	-4%	-3%
SMILES	DT40 TDP1 no CPT	TDP1 cell CPT	VP16 counter	TDP1 block	RORgamma inh
Cc1ccc2nc(Nc3cccc(Cl)c3C)c(-n3nc(C)cc3C)nc2c1	-3%	-3%	nt	-2%	nt
CCN1CN(CCc2ccccc2)CNC1=S	-1%	-4%	?	3%	13µM*
CCCC(=O)N1CCN(c2ccc(NC(=O)c3ccc(N4CCCC4)c([N+](=O)[O-])c3)cc2Cl)CC1	7.3µM*	18µM*	nt	nt	nt
CCC[C@H]1NC(=O)[C@H](C)N(C)C(=O)C(C)(C)C(=O)C(C)NC(=O)[C@H](Cc2ccc(OC)cc2)N(C)C(=O)[C@H](C(C)C)N(C)C(=O)CNC(=O)[C@H](CC(C)C)N(C)C(=O)CNC(=O)[C@H]([C@@H](C)CC)OC(=O)[C@H]1C (some centres not stated)	0.021µM*	0.033µM*	nt	0%	nt
CC(C)(C)c1cc(CCC(=O)NNC(=S)NC(=O)c2ccccc2)cc(C(C)(C)C)c1O	3.7µM*	4.1µM*	13µM*	9%	11µM*
COc1ccc(OC)c(S(=O)(=O)N2CCCC2C(=O)N2CCc3ccccc3C2)c1 (configuration not stated)	23µM*	15µM*	8%	nt	-23%
O=C(NCc1ccc(OC(F)(F)F)cc1)c1cccc2c1C(=O)c1ccc(N3CCCC3)cc1S2(=O)=O	18µM*	-25%	nt	0%	nt
CN(C)c1ccc(/C=N/n2c(C3CCCCC3)n[nH]c2=S)cc1	16µM*	?	6.3µM*	nt	2.5µM*
COc1cc(C=O)ccc1OC(=O)c1cccnc1	3%	7%	-1%	nt	-18%[1.91 µM]
COc1cc(CNC(=O)C2CC2)ccc1OCc1ccccc1	?	?	-6%	13%	32µM*
O=C1c2[nH]nc(-c3ccccc3O)c2C(c2ccccc2F)N1Cc1cccnc1 (configuration not stated)	?	?	nt	2%	nt
COc1ccc(NC(=O)CCc2nc(-c3ccccc3F)no2)cc1	2.6µM*	?	-2%	2%	8%
C/C(=N/N1CCN(c2ccccc2)CC1)c1cccc([N+](=O)[O-])c1	?	-11%	-3%	5%	18%
CCOC(=O)C1(C(=O)OCC)NC(=O)CC1C (configuration not stated)	-3%	2%	nt	nt	nt
O=C1CCCN2N=C(SCC(=O)Nc3cccc(C(F)(F)F)c3)SC2=N1	5.2µM*	4.6µM*	?	8%[0.0935 µM]	45%
CSc1nsc(SCC(=O)Nc2ccccc2C(N)=O)n1	-18%	3%	7%	nt	8%
Cc1ccc(C)c(OCCn2cc(/C=C(/C#N)C(=O)NCC3CCCO3)c3ccccc32)c1 (configuration not stated)	?	16µM*	-10%	0%	-3%[10 µM]
COC(=O)[C@H](Cc1c[nH]c2ccccc12)NCc1cccc(B(O)O)c1	-2%	24%	nt	nt	nt
